# Laboratory results reported in ChEMBL document CHEMBL3988442, “University of Dundee, Small-Polar-MMV Screening Library” (2021).
# For some of these results: Measured potencies and affinities stand elsewhere.
# How the values were obtained:
# Parameters in all cases: scale not given: direction of the effect not stated beside the values
# [1] = target: Protein translocase subunit SecA (Escherichia coli (strain K12)) (UniProt P10408); test: Assay to Identify E. coli SecA ATPase Inhibitors; format: functional; conditions: 30 µM
# Protein translocase subunit SecA (Escherichia coli (strain K12)), sequence (P10408 whole entry): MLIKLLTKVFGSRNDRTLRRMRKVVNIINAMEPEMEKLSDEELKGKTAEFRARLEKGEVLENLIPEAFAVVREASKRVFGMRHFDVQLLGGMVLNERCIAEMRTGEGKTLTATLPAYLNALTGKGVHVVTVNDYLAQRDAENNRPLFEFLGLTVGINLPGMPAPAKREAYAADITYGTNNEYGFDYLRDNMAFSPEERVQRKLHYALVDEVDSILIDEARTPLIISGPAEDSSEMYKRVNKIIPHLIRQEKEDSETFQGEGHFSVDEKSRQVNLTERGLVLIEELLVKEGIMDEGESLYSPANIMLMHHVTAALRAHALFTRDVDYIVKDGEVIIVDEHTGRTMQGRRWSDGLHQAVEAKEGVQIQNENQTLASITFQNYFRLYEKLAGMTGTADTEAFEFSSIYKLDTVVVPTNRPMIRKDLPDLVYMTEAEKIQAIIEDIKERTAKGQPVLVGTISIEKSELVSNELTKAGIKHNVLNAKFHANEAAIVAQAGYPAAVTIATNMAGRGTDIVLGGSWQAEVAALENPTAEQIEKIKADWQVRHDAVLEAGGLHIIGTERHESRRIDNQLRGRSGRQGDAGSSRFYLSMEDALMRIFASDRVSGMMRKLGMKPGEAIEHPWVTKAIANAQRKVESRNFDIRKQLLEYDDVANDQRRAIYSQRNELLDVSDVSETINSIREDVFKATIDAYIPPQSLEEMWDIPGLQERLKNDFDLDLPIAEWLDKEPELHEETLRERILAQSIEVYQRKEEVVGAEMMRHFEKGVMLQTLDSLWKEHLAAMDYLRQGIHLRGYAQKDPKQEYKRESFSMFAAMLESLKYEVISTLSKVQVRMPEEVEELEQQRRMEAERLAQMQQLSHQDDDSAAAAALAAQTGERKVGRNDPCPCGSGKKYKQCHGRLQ
# [2] = target: T1, Ubiquitin-activating enzyme e1, putative (Leishmania donovani (strain BPK282A1)) (UniProt E9BSI1); test: Leishmania donovani Ubiquitin Activating Enzyme (LdE1); format: functional; conditions: 30 µM
# T1 sequence (whole entry): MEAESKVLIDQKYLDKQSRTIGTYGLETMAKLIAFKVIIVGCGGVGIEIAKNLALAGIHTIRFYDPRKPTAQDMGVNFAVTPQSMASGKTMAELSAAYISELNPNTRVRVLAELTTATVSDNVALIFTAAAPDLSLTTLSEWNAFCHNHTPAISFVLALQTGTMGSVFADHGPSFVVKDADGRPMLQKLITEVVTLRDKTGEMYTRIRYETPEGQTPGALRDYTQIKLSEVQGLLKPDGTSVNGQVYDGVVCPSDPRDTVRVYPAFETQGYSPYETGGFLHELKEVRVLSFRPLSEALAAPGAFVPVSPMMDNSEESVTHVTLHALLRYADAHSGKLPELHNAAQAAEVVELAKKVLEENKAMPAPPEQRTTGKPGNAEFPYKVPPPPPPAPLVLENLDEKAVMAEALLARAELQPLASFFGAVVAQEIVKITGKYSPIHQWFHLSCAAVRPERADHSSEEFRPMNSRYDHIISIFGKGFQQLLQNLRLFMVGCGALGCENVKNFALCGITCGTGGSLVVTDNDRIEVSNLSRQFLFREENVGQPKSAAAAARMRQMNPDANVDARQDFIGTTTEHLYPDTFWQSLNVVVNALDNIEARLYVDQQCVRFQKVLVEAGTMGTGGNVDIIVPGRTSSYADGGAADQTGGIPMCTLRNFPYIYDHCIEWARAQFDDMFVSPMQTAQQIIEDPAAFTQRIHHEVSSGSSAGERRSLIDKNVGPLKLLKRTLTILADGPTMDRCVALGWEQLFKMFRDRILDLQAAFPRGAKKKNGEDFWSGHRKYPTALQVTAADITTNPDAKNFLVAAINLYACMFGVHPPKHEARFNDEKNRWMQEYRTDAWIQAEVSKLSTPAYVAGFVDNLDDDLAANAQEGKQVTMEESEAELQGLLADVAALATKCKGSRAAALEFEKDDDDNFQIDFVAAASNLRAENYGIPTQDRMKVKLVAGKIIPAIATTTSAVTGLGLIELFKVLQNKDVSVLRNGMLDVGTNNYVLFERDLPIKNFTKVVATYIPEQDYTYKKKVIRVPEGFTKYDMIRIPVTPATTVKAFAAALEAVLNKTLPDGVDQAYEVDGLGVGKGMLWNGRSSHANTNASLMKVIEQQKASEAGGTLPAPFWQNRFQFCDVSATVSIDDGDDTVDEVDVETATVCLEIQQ
# [3] = target: AMP-activated protein kinase, AMPK (Homo sapiens) (UniProt P54646+O43741+P54619+Q9UGJ0+Q9Y478+Q13131+Q9UGI9); test: AMP-dependent Kinase enzyme assay. An in vitro enzyme assay that detects ADP turnover that is directly proportional to AMPK activity. This uses naive AMPK that is activated during the assay with MK-8722; format: functional; conditions: 30 µM
# [4] = target: Sialic acid-binding Ig-like lectin 9 (Homo sapiens) (UniProt Q9Y336); test: Hs-Siglec9 ALPHAscreen SOP 20170721; conditions: 10 µM
# Sialic acid-binding Ig-like lectin 9 (Homo sapiens), sequence (Q9Y336 whole entry): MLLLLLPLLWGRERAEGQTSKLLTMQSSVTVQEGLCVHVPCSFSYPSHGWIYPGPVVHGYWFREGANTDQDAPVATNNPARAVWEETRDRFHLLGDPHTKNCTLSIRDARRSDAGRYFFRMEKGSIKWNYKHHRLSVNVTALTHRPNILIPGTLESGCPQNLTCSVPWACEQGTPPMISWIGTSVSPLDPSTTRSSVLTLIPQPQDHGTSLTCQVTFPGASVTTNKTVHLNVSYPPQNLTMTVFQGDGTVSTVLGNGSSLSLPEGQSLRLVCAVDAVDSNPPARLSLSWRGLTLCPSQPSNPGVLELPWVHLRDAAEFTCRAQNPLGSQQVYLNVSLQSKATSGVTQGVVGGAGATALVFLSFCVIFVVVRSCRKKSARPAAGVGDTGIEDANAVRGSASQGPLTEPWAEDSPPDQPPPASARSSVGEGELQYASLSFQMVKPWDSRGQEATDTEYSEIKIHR
# [5] = tested on: Trypanosoma cruzi; test: Trypanosoma cruzi phosphomannomutase and mannose-1-phosphate guanylyltransferase assay; format: functional; conditions: 10 µM
# [6] = target: T2, Arginase-2, mitochondrial (Homo sapiens) (UniProt P78540); test: in vitro enzyme assay to detect the production of urea directly proportional to the activity of Arginase II; format: functional; conditions: 33.3 µM; also: in the data most compounds retested in dose-response had high values
# T2 sequence (whole entry): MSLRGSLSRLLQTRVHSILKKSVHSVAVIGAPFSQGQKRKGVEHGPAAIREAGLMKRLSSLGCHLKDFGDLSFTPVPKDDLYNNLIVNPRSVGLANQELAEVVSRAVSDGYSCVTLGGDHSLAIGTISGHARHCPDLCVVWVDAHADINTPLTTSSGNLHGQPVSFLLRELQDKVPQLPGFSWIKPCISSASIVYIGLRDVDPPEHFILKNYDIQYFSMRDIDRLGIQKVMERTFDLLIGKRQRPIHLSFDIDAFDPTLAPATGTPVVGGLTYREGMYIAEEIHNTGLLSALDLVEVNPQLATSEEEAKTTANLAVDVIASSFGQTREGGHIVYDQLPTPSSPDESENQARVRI
# [7] = target: T3, Proteasome subunit beta (Trypanosoma cruzi) (UniProt O96673); test: Trypanosoma cruzi proteasome chymotrypsin-like activity (TcProtChymo) assay.; also: in the data most compounds retested in dose-response had high values; format: functional; conditions: 9.37 µM
# T3 sequence (whole entry): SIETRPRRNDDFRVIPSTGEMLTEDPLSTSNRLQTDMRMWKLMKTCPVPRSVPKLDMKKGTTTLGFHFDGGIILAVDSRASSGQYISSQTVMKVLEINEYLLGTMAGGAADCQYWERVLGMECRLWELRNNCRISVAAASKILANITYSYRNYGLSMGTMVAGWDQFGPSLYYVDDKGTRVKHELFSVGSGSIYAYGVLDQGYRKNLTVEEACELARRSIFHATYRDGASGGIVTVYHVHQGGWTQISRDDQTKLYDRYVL
# [8] = species on record: Homo sapiens; test: To identify inhibition of the IFN signalling (Jak-Stat) pathway via expression of an eGFP reporter gene under the control of an IFN-stimulated response element (ISRE) containing MxA promoter.; format: functional; conditions: 30 µM
# [9] = target: T4, Tyrosyl-tRNA synthetase, putative (Trypanosoma cruzi (strain CL Brener)) (UniProt Q4DSP6); test: Trypanosoma cruzi tyrosyl tRNA synthetase (TcYRS) _High Tyrosine SOP; format: functional; conditions: 30 µM; also: in the data most compounds retested in dose-response had high values
# T4 sequence (whole entry): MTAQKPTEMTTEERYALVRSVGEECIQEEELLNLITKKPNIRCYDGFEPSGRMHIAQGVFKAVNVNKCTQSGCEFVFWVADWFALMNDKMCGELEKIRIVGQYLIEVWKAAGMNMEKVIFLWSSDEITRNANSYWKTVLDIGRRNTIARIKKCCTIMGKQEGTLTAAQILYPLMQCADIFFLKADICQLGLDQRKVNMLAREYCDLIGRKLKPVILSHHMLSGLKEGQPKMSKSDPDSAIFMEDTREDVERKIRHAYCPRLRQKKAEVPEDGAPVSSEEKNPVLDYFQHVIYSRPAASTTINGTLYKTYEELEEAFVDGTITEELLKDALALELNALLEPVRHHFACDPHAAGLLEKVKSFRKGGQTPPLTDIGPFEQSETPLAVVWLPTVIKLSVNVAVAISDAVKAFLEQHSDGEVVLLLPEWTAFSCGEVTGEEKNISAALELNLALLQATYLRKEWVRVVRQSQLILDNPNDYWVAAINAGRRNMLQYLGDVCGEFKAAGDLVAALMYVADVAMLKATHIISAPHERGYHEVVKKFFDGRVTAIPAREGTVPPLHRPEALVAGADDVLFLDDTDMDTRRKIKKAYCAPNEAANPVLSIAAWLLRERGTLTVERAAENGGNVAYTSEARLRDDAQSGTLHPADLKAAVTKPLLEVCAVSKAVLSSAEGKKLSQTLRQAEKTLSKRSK
# [10] = target: T4, Tyrosyl-tRNA synthetase, putative (Trypanosoma cruzi (strain CL Brener)); test: Trypanosoma cruzi tyrosyl tRNA synthetase (TcYRS) SOP; format: functional; conditions: 30 µM
# [11] = target: Chromo domain-containing protein 1 (Saccharomyces cerevisiae (strain ATCC 204508 / S288c) (Baker's yeast)) (UniProt P32657); test: ScCHD-1 Enzyme Inhibition Assay; format: functional; conditions: 30 µM; also: in the data most compounds retested in dose-response had high values
# Chromo domain-containing protein 1 (Saccharomyces cerevisiae (strain ATCC 204508 / S288c) (Baker's yeast)), sequence (P32657 whole entry, the tested form may be a part): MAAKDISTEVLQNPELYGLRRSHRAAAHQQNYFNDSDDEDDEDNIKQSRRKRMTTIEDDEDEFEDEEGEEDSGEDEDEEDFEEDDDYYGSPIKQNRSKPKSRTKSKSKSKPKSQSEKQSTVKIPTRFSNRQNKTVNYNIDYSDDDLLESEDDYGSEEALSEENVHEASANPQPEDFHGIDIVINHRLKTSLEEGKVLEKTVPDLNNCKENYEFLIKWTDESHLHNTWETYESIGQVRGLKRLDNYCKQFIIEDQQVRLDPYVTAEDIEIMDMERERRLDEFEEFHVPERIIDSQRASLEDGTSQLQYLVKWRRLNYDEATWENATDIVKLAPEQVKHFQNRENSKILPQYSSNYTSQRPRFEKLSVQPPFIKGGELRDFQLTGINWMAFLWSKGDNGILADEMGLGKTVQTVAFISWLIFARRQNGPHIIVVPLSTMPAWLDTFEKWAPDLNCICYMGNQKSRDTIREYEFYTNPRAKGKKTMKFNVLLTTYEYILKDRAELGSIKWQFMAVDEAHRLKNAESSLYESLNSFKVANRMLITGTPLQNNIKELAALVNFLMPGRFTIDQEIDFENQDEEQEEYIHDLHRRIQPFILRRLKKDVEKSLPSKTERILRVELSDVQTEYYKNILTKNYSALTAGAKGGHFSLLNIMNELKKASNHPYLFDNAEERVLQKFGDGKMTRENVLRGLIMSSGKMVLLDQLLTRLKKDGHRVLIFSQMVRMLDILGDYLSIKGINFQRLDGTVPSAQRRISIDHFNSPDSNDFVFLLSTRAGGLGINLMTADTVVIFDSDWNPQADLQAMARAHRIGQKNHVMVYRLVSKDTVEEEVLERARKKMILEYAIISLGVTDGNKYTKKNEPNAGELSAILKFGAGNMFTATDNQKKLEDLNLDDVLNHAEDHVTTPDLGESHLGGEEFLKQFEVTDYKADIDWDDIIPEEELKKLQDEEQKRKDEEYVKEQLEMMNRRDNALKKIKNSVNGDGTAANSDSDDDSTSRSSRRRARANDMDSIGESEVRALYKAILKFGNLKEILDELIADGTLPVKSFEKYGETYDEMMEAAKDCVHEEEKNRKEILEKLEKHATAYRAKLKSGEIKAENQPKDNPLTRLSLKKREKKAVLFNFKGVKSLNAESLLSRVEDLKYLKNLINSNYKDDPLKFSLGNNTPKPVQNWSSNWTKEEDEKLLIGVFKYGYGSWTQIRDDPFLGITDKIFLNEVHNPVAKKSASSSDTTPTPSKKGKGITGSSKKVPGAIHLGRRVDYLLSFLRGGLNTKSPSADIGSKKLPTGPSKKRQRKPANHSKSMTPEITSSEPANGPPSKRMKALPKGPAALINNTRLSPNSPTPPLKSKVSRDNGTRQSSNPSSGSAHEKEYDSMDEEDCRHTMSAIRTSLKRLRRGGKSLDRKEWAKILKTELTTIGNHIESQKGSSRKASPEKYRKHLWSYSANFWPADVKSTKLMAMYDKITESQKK
Structure (SMILES),Percent Effect [1],Percent Effect [2],Percent Effect [3],Percent Effect [4],Percent Effect [5],Percent Effect [6],Percent Effect [7],Percent Effect [8],Percent Effect [9],Percent Effect [10],Percent Effect [11]
Cn1cc(CCC(=O)N2CCN(Cc3ccncc3)CC2)cn1,-7.43%,15.6%,3.53%,-6.41%,-4.87%,-1.42%,4.22%,2.24%,6.8%,14.6%,-5.86%
CN1CCCC(Cc2ccnc3ccncc23)CC1 (stereo not given),-5.09%,-1.35%,2.02%,0.644%,-0.988%,-2.09%,-0.312%,3.76%,2.15%,-1.3%,4.65%
O=C(c1cnc(-c2cccs2)s1)N1CCCN2CCCC2C1 (stereo not given),-2%,5.41%,-8.71%,-6.92%,-2.36%,-16%,12.6%,-1.67%,4.43%,23.5%,-7.67%
Cc1cc(NC(=O)CN2CCn3c(nnc3C3CC3)C2)n(C)n1,-3.7%,-5.26%,11.5%,-1.43%,-4.7%,0%,4.84%,21.3%,-0.49%,0%,3.45%
Cc1[nH]ncc1C(=O)N1CCCC(c2cc(C(F)(F)F)[nH]n2)C1 (stereo not given),-6.98%,8.11%,-26.4%,5.54%,-6.59%,-3.51%,2.69%,14.8%,2.97%,6.1%,3.81%
CCOc1nnc(CN2CCC(N(C)Cc3noc(C)n3)C2)s1 (stereo not given),-0.236%,13.2%,-4.92%,-14.9%,-9.06%,5.04%,12.4%,11.4%,7.39%,6.17%,-8.06%
Cc1cc2n(n1)CC(CNCc1cnn(-c3ccccc3)c1)CN2 (stereo not given),2.28%,5.26%,-10.4%,1.3%,2.26%,4.21%,13.9%,15.7%,12.2%,12.2%,-7.16%
CCOc1ncccc1CNC(=O)N1CCCC1c1ccncc1 (stereo not given),-1.89%,5.33%,-2.16%,2.11%,-7.3%,4.17%,8.37%,12.2%,4.92%,13.6%,-7.62%
Cc1cc(CN(C)C(=O)NC(C)c2nncn2C)no1 (stereo not given),-1.93%,15.3%,-8.88%,15.4%,2.43%,35.8%,22.6%,-0.22%,3.16%,10.3%,72%
c1ccc(CCN2CCOC(Cn3cccn3)C2)nc1 (stereo not given),-6.2%,5.2%,-1.28%,6.84%,7.54%,1.05%,3.15%,5.5%,3.81%,11.8%,-7.53%
O=C(NCC(F)F)N1CCC(n2ccc(C(F)(F)F)n2)CC1,-2.09%,5.48%,-1.59%,3.79%,5.09%,8.64%,10.3%,0.988%,2.15%,7.5%,-4.48%
CN(C(=O)c1cc(Cl)c[nH]1)C1CCN(c2ccccn2)CC1,-4.94%,-2.6%,-2.5%,-14.5%,6.17%,-4%,9.46%,-0.502%,13.3%,23.5%,-20.8%
O=C(Nc1cnn(CCN2CCOCC2)c1)c1ccccn1,-3.13%,10.5%,3.43%,9.01%,3.38%,0%,5.85%,-7.34%,5.39%,12.2%,0.887%
Cn1cnnc1C1CCCN(C(=O)NCCc2ccccc2F)C1 (stereo not given),-3%,10.4%,-0.267%,-7.57%,5.97%,6.53%,6.71%,11.1%,3.81%,14.1%,-9.4%
CCOc1ccccc1OC1CCN(C(=O)c2cc[nH]n2)CC1,-5.63%,13.2%,8.96%,-2.66%,-4.13%,4.21%,12.4%,26.7%,2.45%,7.32%,-7.55%
COc1ccccc1CC(=O)NS(=O)(=O)c1ccc(C(N)=O)cc1,-0.063%,0%,0.334%,0.784%,-0.374%,9.25%,1.35%,-4.28%,3.88%,-2.44%,-0.229%
N#Cc1ccc(N2CCN(C(=O)c3cc(C4CC4)[nH]n3)CC2)c(F)c1,-6.31%,8.11%,-4.12%,19.3%,5.29%,-4.99%,-0.179%,7.83%,4.95%,23.2%,-7.65%
CSc1ccc(NS(=O)(=O)c2cnn(C)c2)cn1,-5.12%,8.22%,-0.942%,42.3%,3.57%,-4.39%,0.0856%,-19.3%,4.17%,13.6%,-2.22%
CCN1CCC2(CC1)CC(NC(=O)NC)c1cc(C)ccc12 (stereo not given),-3.84%,13.3%,6.34%,6.37%,5.21%,-56.5%,10.9%,-24.6%,4.17%,7.5%,-5.82%
CC(C)(C)CC(=O)N1CC[C@@H]2[C@H](CC1)N(S(C)(=O)=O)CCS2(=O)=O,-2.22%,16.2%,-9.04%,3.69%,5.27%,15%,9.89%,8.9%,8.91%,20.7%,-8.05%
